Assay results taken from PubChem BioAssay AID1159580 (chemical genetic matrix, 2015).
Values joined by “and” are separate entries in the source; they are usually repeats but may differ in a detail not shown here. Equal entries are not always repeated. Screen size: about 5,500 compounds; about 2,000 (36%) were called active. Another 18% or so got no clear call; they are omitted. Rule as the data show it: active = normalized growth mostly below about 0.91 (no sharp cut-off); inconclusive = no clear call, values can overlap the other calls; inactive = mostly above about 0.92. The list shows a part of the results.

Assay: chemical genetic growth profiling, strain panel (AID 1159580);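 also: tested at 20 µM; growth read once vehicle control cultures reached saturation at 30 °C; 1 = growth at the plate median or of vehicle wells; lower values mean less growth of the strain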
Details: S. cerevisiae deletion strains, growth OD

Measured: normalized growth

NCCCNCCSP(=O)(O)O
inactive: locus YAL013W, strain DEP1, stronger effect = lower value 0.988 and 1.01 | locus YAL021C, strain ccr4, stronger effect = lower value 0.985 | locus YAL026C, strain drs2, stronger effect = lower value 0.976 | locus YAL030W, strain snc1, stronger effect = lower value 0.968 | locus YAL040C, strain CLN3, stronger effect = lower value 1 | locus YBL061C, strain skt5, stronger effect = lower value 0.97 | locus YBR009C, strain hhf1, stronger effect = lower value 0.988 | locus YBR021W, strain FUR4, stronger effect = lower value 0.967 | locus YBR023C, strain chs3, stronger effect = lower value 0.976 | locus YBR171W, strain sec66, stronger effect = lower value 0.96 | locus YBR229C, strain ROT2, stronger effect = lower value 1 | locus YBR231C, strain swc5, stronger effect = lower value 0.975 | locus YBR279W, strain paf1, stronger effect = lower value 0.995 | locus YCL011C, strain gbp2, stronger effect = lower value 0.957 | locus YCL016C, strain dcc1, stronger effect = lower value 0.982 | locus YCL029C, strain bik1, stronger effect = lower value 0.988 | locus YCL061C, strain MRC1, stronger effect = lower value 0.983 | locus YCL069W, strain vba3, stronger effect = lower value 0.994 | locus YCR088W, strain abp1, stronger effect = lower value 0.982 | locus YDL005C, strain med2, stronger effect = lower value 0.969 | locus YDL035C, strain GPR1, stronger effect = lower value 0.994 | locus YDL040C, strain nat1, stronger effect = lower value 0.987 | locus YDL074C, strain BRE1, stronger effect = lower value 0.993 | locus YDL101C, strain DUN1, stronger effect = lower value 0.984 | locus YDL134C, strain PPH21, stronger effect = lower value 0.994 | locus YDL185W, strain tfp1, stronger effect = lower value 0.944 | locus YDL192W, strain arf1, stronger effect = lower value 0.986 | locus YDR001C, strain nth1, stronger effect = lower value 0.977 | locus YDR069C, strain doa4, stronger effect = lower value 0.968 | locus YDR101C, strain arx1, stronger effect = lower value 1 | locus YDR137W, strain rgp1, stronger effect = lower value 0.968 | locus YDR150W, strain NUM1, stronger effect = lower value 0.949 | locus YDR159W, strain sac3, stronger effect = lower value 0.98 | locus YDR162C, strain NBP2, stronger effect = lower value 0.992 | locus YDR195W, strain ref2 0.989 | locus YDR297W, strain sur2, stronger effect = lower value 0.983 | locus YDR318W, strain mcm21, stronger effect = lower value 0.986 | locus YDR334W, strain swr1, stronger effect = lower value 0.933 | locus YDR335W, strain msn5, stronger effect = lower value 0.981 | locus YDR388W, stronger effect = lower value 1 | locus YDR392W, strain spt3, stronger effect = lower value 0.927 | locus YDR502C, strain sam2, stronger effect = lower value 0.993 | locus YEL003W, strain gim4, stronger effect = lower value 0.988 | locus YEL037C, strain rad23, stronger effect = lower value 0.981 | locus YEL061C, strain CIN8 (second series), stronger effect = lower value 0.972 | locus YEL061C, strain CIN8, stronger effect = lower value 0.998 | locus YER002W, strain NOP16, stronger effect = lower value 0.997 | locus YER015W, strain faa2, stronger effect = lower value 0.973 | locus YER016W, strain bim1, stronger effect = lower value 0.991 | locus YER110C, stronger effect = lower value 0.989 | locus YER111C, strain swi4, stronger effect = lower value 0.988 | locus YER155C, strain BEM2 (second series), stronger effect = lower value 0.983 | locus YER155C, strain BEM2, stronger effect = lower value 0.942 | locus YER167W, strain BCK2, stronger effect = lower value 0.991 | locus YFR010W, strain ubp6, stronger effect = lower value 0.957 | locus YGL078C, strain dbp3, stronger effect = lower value 0.987 | locus YGL086W, strain mad1, stronger effect = lower value 0.978 | locus YGL167C, strain pmr1, stronger effect = lower value 0.976 | locus YGL173C, strain kem1, stronger effect = lower value 0.944 | locus YGL227W, strain vid30, stronger effect = lower value 0.974 | locus YGL240W, strain doc1, stronger effect = lower value 0.984 | locus YGL248W, strain PDE1, stronger effect = lower value 1 | locus YGL253W, strain hxk2, stronger effect = lower value 0.989 | locus YGR078C, strain PAC10, stronger effect = lower value 0.984 | locus YGR135W, strain pre9, stronger effect = lower value 0.984 | locus YGR229C, strain SMI1, stronger effect = lower value 0.964 | locus YGR252W, strain gcn5, stronger effect = lower value 0.978 | locus YHR013C, strain ard1, stronger effect = lower value 0.981 | locus YHR027C, strain rpn1, stronger effect = lower value 0.959 | locus YHR030C, strain SLT2, stronger effect = lower value 0.993 | locus YHR079C, strain IRE1 (second series), stronger effect = lower value 0.991 | locus YHR094C, strain hxt1, stronger effect = lower value 0.979 | locus YHR129C, strain ARP1, stronger effect = lower value 0.999 | locus YHR142W, strain chs7, stronger effect = lower value 0.936 | locus YHR200W, strain rpn10, stronger effect = lower value 0.983 | locus YIL066C, strain RNR3, stronger effect = lower value 0.995 | locus YIL073C, strain SPO22, stronger effect = lower value 0.941 | locus YIL125W, strain kgd1, stronger effect = lower value 1 | locus YIR030C, strain dcg1, stronger effect = lower value 0.998 | locus YJL092W, strain hpr5, stronger effect = lower value 0.979 | locus YJL095W, strain BCK1 (second series), stronger effect = lower value 0.983 | locus YJL095W, strain BCK1, stronger effect = lower value 1.02 | locus YJL115W, strain asf1, stronger effect = lower value 0.955 | locus YJL129C, strain trk1, stronger effect = lower value 1 | locus YJL134W, strain LCB3, stronger effect = lower value 0.989 | locus YJL154C, strain vps35, stronger effect = lower value 0.972 | locus YJL164C, strain tpk1, stronger effect = lower value 0.992 | locus YJL166W, strain qcr8, stronger effect = lower value 0.956 | locus YJL168C, strain set2, stronger effect = lower value 1 | locus YJL187C, strain SWE1 (second series), stronger effect = lower value 0.99 | locus YJL187C, strain SWE1, stronger effect = lower value 0.982 | locus YJR043C, strain POL32, stronger effect = lower value 0.994
